Screening results as filed in PubChem BioAssay.
MITF act – activators of MITF-driven TRPM1 promoter reporter, primary screen, cell-based, SK-MEL-5, luciferase, single point; SK-MEL-5 TRPM1-promoter luciferase, 24 h; % of positive control, neutral wells = 0; activation, % at 12.5 µM; 300,000 compounds, 0.75% hits; AID 588334, 2011;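 active = mean activation of at least 80% with every replicate also reaching 80%; inconclusive = mean reaches 80% but some replicate falls short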
esBAF inh – Bmi1 luciferase reporter increase in mESCs, primary screen, esBAF inhibitor project, mouse ES cells, Bmi1 luciferase knock-in, single point. 24 h; 100% = twice the neutral-well signal. reporter increase, % at 12.5 µM. 350,000 compounds, 2% hits. AID 602393, 2012; in the data active = activation above about 40%; inconclusive = no clear call, values can overlap the other calls;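 also: a rise in the Bmi1 reporter signal indicates esBAF inhibition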
Wnt act – Wnt/beta-catenin pathway activators, primary screen, cell-based, plate reader, single point. Wnt/beta-catenin reporter cell assay, activator. activation, % at 9.35 µM. 300,000 compounds, 1.2% hits; in the data active = activation above about 30%, passing the limit was not always enough; inconclusive = no clear call, values can overlap the other calls
EWS-Fli block – EWS/Fli-driven NR0B1 reporter inhibitors, primary screen, A673 cells, NR0B1 luciferase, luminescence, MLPCN library; 350,000 compounds, 0.67% hits; inhibition, % at 12.6 µM; viability-normalised;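 active = mean inhibition of at least 50% after viability correction, with every replicate also passing that limit; inconclusive = mean reaches 50% but only one of two replicates passes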;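 also: firefly luciferase signal divided by Alamar Blue viability fluorescence both relative to DMSO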
PAX8 inh HTS – inhibitors of PAX8-driven TPO luciferase reporter, primary screen, RMG-I cells, single concentration; SteadyGlo, 24 h; inhibition, % at 12.6 µM; 360,000 compounds, 1.2% hits; AID 652154, 2013;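 active = mean replicate inhibition at least 60% with every replicate also reaching 60%; inconclusive = only one of the two criteria is met; inactive = mean below 60% and not all replicates reaching 60%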;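 also: luciferase light reporting Pax8 driven TPO promoter activity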
TRPM1 prom inh – inhibitors of MITF-dependent TRPM1 promoter reporter, primary screen, cell-based, SK-MEL-5, single point, luciferase; inhibition, % at 12.5 µM; SK-MEL-5 TRPM1 promoter luciferase, 24 h; 330,000 compounds, 0.83% hits;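 active = mean inhibition across replicates of 60% or more, whatever share of single replicates reaches that level; inconclusive = some that reach 60%, reason not given; inactive = mean inhibition across replicates below 60%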
Large screens that a line does not name were inactive; ! = not active in a repeat. An excerpt weighted towards active compounds, which were near 4% of everything screened.

CCS(=O)(=O)c1ncc(Cl)c(C(=O)Nc2ccc(S(=O)(=O)N(C)c3ccccc3)cc2)n1	PAX8 inh HTS 110, TRPM1 prom inh 98 (no result: EWS-Fli block)
O=C(NC1CCCCC1)c1cc(-c2ccccc2Cl)on1	MITF act 109.7, esBAF inh 57.1
CCC(=O)N(C)C[C@H]1Oc2ncc(-c3ccccc3C)cc2C(=O)N([C@@H](C)CO)C[C@@H]1C	none (no result: MITF act, Wnt act, PAX8 inh HTS, TRPM1 prom inh)
O=C(Nc1ccc2ccccc2n1)c1ccccc1	none
COc1ccc(-c2cc(-c3ccc(C)cc3)n[nH]2)c(O)c1	esBAF inh inconclusive, Wnt act 55
O=C(COc1ccc(Br)cc1Cl)NC(=S)Nc1ccccn1	esBAF inh 50 (no result: EWS-Fli block)
Cc1cccc(S(=O)(=O)N2C[C@@H]3N[C@H](C2)C3c2ccc(-c3ccncc3)cc2)c1 (stereo partly drawn)	EWS-Fli block 57! (no result: MITF act, esBAF inh, Wnt act, TRPM1 prom inh)
CCCC#Cc1ccc2c(c1)O[C@H](CN(C)C(=O)COC)[C@@H](C)CN([C@H](C)CO)S2(=O)=O	none (no result: MITF act, Wnt act, PAX8 inh HTS, TRPM1 prom inh)
Oc1ccc(C[C@H]2CNC(=S)N2CC2CCCN2C[C@H](Cc2ccc(O)cc2)N2C[C@H](Cc3ccc(O)cc3)N(CC3CCCCCC3)C2=S)cc1 (stereo partly drawn)	PAX8 inh HTS 99.4, TRPM1 prom inh 71.5
O=C1CN(S(=O)(=O)Cc2ccccc2)C[C@@H]2[C@@H](c3ccc(C#CC4CC4)cc3)[C@@H](CO)N12	PAX8 inh HTS 79 (no result: MITF act, esBAF inh, Wnt act, TRPM1 prom inh)
O=C(Nc1ccccc1)N1CC=C(c2ccc(F)cc2)CC1	MITF act 102.9, esBAF inh 60.8 (no result: Wnt act, EWS-Fli block, PAX8 inh HTS)
Cc1cc(C)n(CCCN2CCC(C(=O)Nc3cccc(-c4cccc(F)c4)c3)CC2)n1	TRPM1 prom inh 62
CCOc1ccc2[nH]c(=O)c(CN(CCN3CCCC3)C(=S)Nc3ccccc3OCC)cc2c1	EWS-Fli block 55.3 (no result: esBAF inh)
C[C@H](CO)N1C[C@H](C)[C@@H](CN(C)C(=O)Nc2ccc(F)cc2)Oc2ccc(NS(=O)(=O)c3cccs3)cc2CC1=O	none (no result: MITF act, Wnt act, TRPM1 prom inh)
Cc1cccc(-n2ncc3c(NCc4cccs4)ncnc32)c1	MITF act inconclusive, esBAF inh 55.9 (no result: Wnt act, EWS-Fli block, PAX8 inh HTS)
Cc1ccc(N=Nc2c(O)n(CN3CCOCC3)c3ccccc23)cc1	esBAF inh 53.8 (no result: MITF act, Wnt act, EWS-Fli block, PAX8 inh HTS)
C[C@@H]1CCCCO[C@@H](CN(C)S(=O)(=O)c2cccs2)[C@@H](C)CN([C@@H](C)CO)C(=O)c2cc(NC(=O)NC3CCCCC3)ccc2O1	none (no result: MITF act, Wnt act, TRPM1 prom inh)
Cn1c(CCNC(=O)c2ccccc2)nc2cc(NC(=O)c3ccco3)ccc21	none (no result: MITF act, EWS-Fli block)
O=C(Nc1ccc2ncccc2c1)c1ccccc1Br	esBAF inh 110 (no result: MITF act, Wnt act, EWS-Fli block, PAX8 inh HTS)
COC(=O)c1cc(NC(=O)c2ccc(C)cc2)c(=O)oc1C	esBAF inh 45
O=c1cc(-c2ccc3c(c2)OCCO3)oc2ccc(Cl)cc12	Wnt act 47 (no result: EWS-Fli block)
COC(=O)C[C@@H]1CC[C@H]2[C@@H](COc3ccc(NS(C)(=O)=O)cc3C(=O)N2C)O1	none (no result: MITF act, Wnt act, TRPM1 prom inh)
Cc1ccc(CNc2ccc3c(c2)ncn3C)cc1	esBAF inh 70, Wnt act 41 (no result: EWS-Fli block, PAX8 inh HTS)
O=C(/C=C/c1cccs1)Nc1sc2c(c1C(=O)O)CCCC2	esBAF inh 62
C[C@@H]1CN([C@H](C)CO)S(=O)(=O)c2ccc(C#Cc3ccc(F)cc3)cc2O[C@H]1CN(C)C(=O)CN(C)C	EWS-Fli block 73 (no result: MITF act, Wnt act, PAX8 inh HTS, TRPM1 prom inh)
CC(C)NC(=O)N(C)C[C@@H]1OCCCC[C@@H](C)Oc2ccc(NC(=O)Nc3ccc(C(F)(F)F)cc3)cc2C(=O)N([C@@H](C)CO)C[C@@H]1C	none (no result: MITF act, Wnt act, TRPM1 prom inh)
COc1ccc(NC(=O)N2C[C@@H](O)COC[C@@H]3O[C@H](CC(=O)NC4Cc5ccccc5C4)CC[C@H]32)cc1	none (no result: MITF act, Wnt act, TRPM1 prom inh)
O=C(Nc1nc(=O)c2ccccc2s1)c1ccc(F)cc1	esBAF inh 51 (no result: PAX8 inh HTS)
NC(=O)C1=CC2C3C=CC2(O)C(=O)OC3O1 (stereo not drawn)	TRPM1 prom inh 71 (no result: esBAF inh)
C[C@H](CO)N1C[C@H](C)[C@H](CN(C)C(=O)Nc2ccccc2)Oc2c(NC(=O)c3ccc(-c4nccs4)cc3)cccc2C1=O	none (no result: MITF act, Wnt act, PAX8 inh HTS, TRPM1 prom inh)
O=C(/C=C\c1ccccc1OC(=O)c1ccccc1F)c1cc2ccccc2o1	esBAF inh 49
c1ccc(CCNc2ncnc3c2cnn3-c2ccccc2)cc1	esBAF inh 72.3 (no result: Wnt act, EWS-Fli block, PAX8 inh HTS)
C[C@@H]1CN([C@@H](C)CO)S(=O)(=O)c2ccc(-c3cccc(C#N)c3)cc2O[C@H]1CN(C)Cc1cccc(F)c1	none (no result: MITF act, Wnt act, TRPM1 prom inh)
CN(C)C(=O)c1ccc(-c2ccc3c(c2)[C@H]2[C@H](CCN2C(=O)C2CCC2)[C@H](CO)N3C)cc1	none (no result: MITF act, Wnt act, TRPM1 prom inh)
C[C@@H]1CN([C@H](C)CO)C(=O)c2cc(N(C)C)ccc2O[C@@H](C)CCCCO[C@@H]1CN(C)C(=O)Nc1ccc(C(F)(F)F)cc1	PAX8 inh HTS inconclusive (no result: MITF act, Wnt act, TRPM1 prom inh)
COC(=O)c1ccccc1NC(=O)COc1ccccc1[N+](=O)[O-]	none (no result: esBAF inh)
COc1ccc2c3c(n(C)c2c1)[C@H](CO)N(C(=O)Nc1ccc(F)cc1)CC31CCN(C(=O)Nc2ccc(F)cc2F)CC1	none (no result: MITF act, esBAF inh, Wnt act, PAX8 inh HTS, TRPM1 prom inh)
CCc1ccc(C(=O)Nc2cc(C)ccc2F)s1	esBAF inh 66
Cn1ncc2c(Nc3ccc4ccccc4c3)ncnc21	esBAF inh 53.3 (no result: PAX8 inh HTS)
O=C1NCCN/C1=C\C(=O)c1ccc(Br)cc1	Wnt act 63 (no result: MITF act, esBAF inh, TRPM1 prom inh)
C[C@@H]1CN([C@@H](C)CO)C(=O)Cc2cc(NC(=O)Nc3ccc(F)cc3)ccc2O[C@H]1CN(C)Cc1ccc(C(F)(F)F)cc1	EWS-Fli block 54 (no result: MITF act, Wnt act, PAX8 inh HTS, TRPM1 prom inh)
O=c1c2ccccc2oc2ccccc12	none (no result: MITF act, PAX8 inh HTS, TRPM1 prom inh)
COc1cc(NCCCCCCCN)c2ncccc2c1	none (no result: Wnt act, EWS-Fli block, PAX8 inh HTS)
O=[N+]([O-])c1ccc(N=Nc2ncc[nH]2)cc1	Wnt act 54, EWS-Fli block 63, PAX8 inh HTS 74
COc1cc(C(=O)Nc2ccc(Cl)c(C(F)(F)F)c2)cc(OC)c1OC	none (no result: EWS-Fli block)
Cc1nc(C)c(-c2ccc(SCc3ccccc3F)nn2)s1	esBAF inh 69 (no result: EWS-Fli block)
CCNC(=O)NC(=O)COC(=O)c1ccccc1SCC(=O)NC(=O)NCC	Wnt act 53.1 (no result: esBAF inh, EWS-Fli block)
O=c1cc(-c2ccccc2F)oc2ccccc12	esBAF inh 58, Wnt act 47 (no result: MITF act, EWS-Fli block)
C[C@@H]1CCCCO[C@@H](CN(C)C(=O)Cc2ccccc2)[C@@H](C)CN([C@@H](C)CO)C(=O)c2cc(NS(=O)(=O)c3cn(C)cn3)ccc2O1	none (no result: MITF act, Wnt act, TRPM1 prom inh)
